Test results published in ChEMBL document CHEMBL4513216, “Probing the Open Global Health Chemical Diversity Library for Multistage-Active Starting Points for Next-Generation Antimalarials” (ACS Infect Dis, 2020).
Out of some 69,000 compounds screened, about 8,600 (12%) showed an effect of 50% or more. For the sample, strong results were picked, then their nearest neighbours and some compounds at random.

What follows are molecules tested on Plasmodium berghei (assay: Screen against P. berghei liver stage (PbLuc), transformed with Luciferase, at 10uM). Conditions: tested at 10 uM.
Format: functional, HepG2
Molecule `COc1ccc(CN(C)C(=O)CN2CC(n3cc(C)cn3)C2)cc1F` has an INHIBITION of 17.1%.
For `O=C(CCn1ncc2ccccc21)N1CCCC(Cc2cccnc2)C1` (stereo not drawn), the INHIBITION was 53%.
Work on `CC(=O)c1cccc(NC(=O)NCCCc2nc(C(C)C)no2)c1` yielded an INHIBITION of -34.8%.
For `COc1ccc(C(=O)N2C[C@@H](NC(=O)N(C)C)[C@H](C(C)C)C2)c(OC)n1`, the INHIBITION was 54.6%.
`CN(C)C1COC2(CCN(C(=O)c3cccc(Cl)c3)CC2)C1` (stereo not drawn) showed an INHIBITION of -9.74%.
For `Cc1cnc(CN2CCCC2c2noc(C3CC3)n2)cn1` (stereo not drawn), the INHIBITION was -4.94%.
Molecule `Cc1nccn1-c1cc(CNC(=O)NCC2CCCO2)ccn1` (stereo not drawn) has an INHIBITION of -2.33%.
`CC(CCc1ccc(O)cc1)NC1CCN(C(=O)C(C)C)CC1` (stereo not drawn) showed an INHIBITION of 42.1%.
In the case of `CC(C)N1CCCC1c1cc(C(F)(F)F)[nH]n1` (stereo not drawn), the INHIBITION is reported as -7.7%.
With `Cc1c(Br)cnn1CC(=O)Nc1ccon1` the INHIBITION was 34.2%.
`Cc1cccc(CC(=O)N2CCN(c3nccn3C)CC2)c1` gave an INHIBITION of -14.7%.
Molecule `CC(C)CC(=O)Nc1cccc(CNCc2cccs2)c1` has an INHIBITION of 52.1%.
Work on `Cc1nn(C)cc1-c1ccnc(N(C)Cc2noc(C(C)C)n2)n1` yielded an INHIBITION of -147%.
`O=C(C1CCOC1)N1CCN(CCn2cccn2)c2ncccc2C1` (stereo not drawn) showed an INHIBITION of 11.3%.
Molecule `CN(C)CCCN(Cc1cnn(C)c1)Cc1ccco1` has an INHIBITION of -9.35%.
Molecule `CS(=O)(=O)CCN1CCc2c(ncn2C2CC2)C1` has an INHIBITION of -2.43%.
For `O=C(Cc1ccccn1)N1CCC2(CC1)[C@H](O)C[C@@H]2O`, the INHIBITION was 39%.
`Cc1nc(-c2ccccc2)n(CC(=O)NC2CCCC2)n1` gave an INHIBITION of 7.27%.
Work on `N#Cc1ccccc1OCCN1CCC(C(=O)N2CCOCC2)CC1` yielded an INHIBITION of 70.3%.
In the case of `CN1CCC(c2n[nH]c(=O)n2-c2cccc(Cl)c2)CC1`, the INHIBITION is reported as 14.1%.
With `C1CC(CO[C@@H]2CC[C@H]3[C@H]2OCCN3CC2CC2)CCO1` the INHIBITION was -11.6%.
`CCc1nnc(Nc2cccc(C3CCN(c4cnccn4)CC3)n2)s1` was tested, and the INHIBITION was 36.4%.
`CC(=O)Nc1ccc(CNc2ccn(Cc3ccccc3)n2)cc1` gave an INHIBITION of -51.8%.
`COc1cc(Oc2cnc3ccccc3n2)ccc1CN1CCCC1` showed an INHIBITION of 84.9%.
In the case of `CCOCCCNC(=O)CCCC(=O)n1nc(C)c2ccccc21`, the INHIBITION is reported as 32.2%.
`Cc1nc(Cn2c(=O)cnc3ccccc32)n(C)n1` showed an INHIBITION of 17.6%.
For `Cc1ccc(C(=O)Nc2ccc(OC3CCN(C)CC3)cc2)c(C)c1`, the INHIBITION was 47%.
Molecule `c1ccc(CN2C[C@@H]3OCCN(c4ncccn4)[C@@H]3C2)nc1` has an INHIBITION of 38.1%.
`COC(=O)CCC(=O)N1CCC2(CN(Cc3ccccc3F)C2)C1` showed an INHIBITION of 22.4%.
`CC(C)Oc1ccccc1CNC(=O)N(C)C(C)CS(C)(=O)=O` (stereo not drawn) was tested, and the INHIBITION was 33.2%.
For `O=C(c1cscn1)N1CCc2ncnc(-c3cccnc3)c2CC1`, the INHIBITION was 23.6%.
Molecule `Cn1ncc(NCc2cccc(COC(C)(C)C)c2)c(Cl)c1=O` has an INHIBITION of 80.6%.
For `O=C(CCc1nc(-c2ccccn2)no1)N1CCCC1c1ccsc1` (stereo not drawn), the INHIBITION was 7.08%.
`CN(Cc1cc[nH]n1)C(=O)c1cn(Cc2ccccc2Cl)nn1` showed an INHIBITION of 39.4%.
`O=C(O)c1ccc(COc2cccc(Cl)c2)s1` showed an INHIBITION of 8.49%.
Work on `Nc1nccnc1C(=O)NC1CCN(Cc2ccccc2)C1` (stereo not drawn) yielded an INHIBITION of -14.5%.
Molecule `COc1nc(C)c(C(=O)NCc2cc(N3CCOCC3)ncn2)s1` has an INHIBITION of 34%.
For `COc1ccc(C(=O)NCCCOC(C)c2ccccc2)c(OC)c1` (stereo not drawn), the INHIBITION was 84.4%.
Work on `CCN(CC)Cc1ccc(C(=O)N2CCCC2Cn2cc(C)cn2)o1` (stereo not drawn) yielded an INHIBITION of -4.3%.
With `CCN(C)c1ncnc2c1CCN(C(=O)Cc1ccccn1)CC2` the INHIBITION was 34.4%.
For `NC1CCC(CN2CCCn3nc(CNC(=O)C4CCC4)cc3C2)CC1` (stereo not drawn), the INHIBITION was 18.4%.
With `O=S(=O)(NCc1ccnc(-n2ccnc2)c1)c1cncc(Cl)c1` the INHIBITION was 15.2%.
`CCn1c(=NC(=O)CSCC(=O)Nc2nccs2)sc2ccccc21` gave an INHIBITION of 88.1%.
`CC(C)CN1C[C@@H]2C(=O)N(C)C3(CCN(C(=O)C(C)C)CC3)[C@@H]2C1` was tested, and the INHIBITION was -40.5%.
With `O=C(c1cc(-c2ccccc2)nc2onc(C3CC3)c12)N1CC[C@H](O)C1` the INHIBITION was 73%.
In the case of `CCNC(=O)[C@@H]1CCCN1[C@@H](C(=O)NC)C1CC1`, the INHIBITION is reported as 51.9%.
In the case of `COc1c(Br)c(C(=O)NC2CCCC2)nn1C`, the INHIBITION is reported as 71.4%.
With `COC(=O)CCC(=O)N1CCC2(CN(Cc3cccc(Cl)c3)C2)C1` the INHIBITION was 57.9%.
For `CCc1ccc(C(=O)O)cc1S(=O)(=O)N(C)c1cccc(C#N)c1`, the INHIBITION was 24.4%.
With `CCC(CC)C(=O)N1CCC2(C1)CN(c1ccccc1)C(=O)CN2C` (stereo not drawn) the INHIBITION was 28.4%.
Molecule `Cc1cc(CN(CCO)c2ccc(Br)cc2)on1` has an INHIBITION of 13.8%.
Work on `OCC1CCN(c2ccc(NCc3ccsc3)nc2)CC1` yielded an INHIBITION of 54.4%.
`Cc1cc(NC(=O)CN2CCc3cncnc3C2)no1` was tested, and the INHIBITION was 16.8%.
Molecule `Cc1ccccc1CN1CCCN(C(=O)c2ccn(C)c(=O)c2)CC1` has an INHIBITION of -7.46%.
Molecule `CN1CCC(c2nnc3ccc(C(=O)NC4CCCC4)cn23)C1` (stereo not drawn) has an INHIBITION of -1.26%.
Molecule `COc1cc2c(nn1)CCN(Cc1nc(Cc3ccccc3)no1)C2` has an INHIBITION of -112%.
For `CNCc1cnc(Nc2ccccc2)nc1`, the INHIBITION was 39.9%.
`CC(C)Nc1ccc2c(c1)C1(CCOCC1)C(=O)N2c1ccsc1` gave an INHIBITION of 52.3%.
Molecule `O=S(=O)(C1CC1)N1CCC2(CN(c3ccccn3)C2)C1` has an INHIBITION of 24.9%.
In the case of `COCC(=O)N1CC[C@@H](N2CCN(C)CC2)[C@@H]1Cc1ccccc1`, the INHIBITION is reported as 41.6%.
In the case of `CC1CN(C)c2ccccc2CN1C(=O)c1cscn1` (stereo not drawn), the INHIBITION is reported as -4.15%.
With `O=C(CC1CCCC1)N1CCCC1c1ccc(CN2CCOCC2)cn1` (stereo not drawn) the INHIBITION was 30.25%.
`CNc1nc(CNC(=O)Nc2ccc(OC)cc2C)cs1` was tested, and the INHIBITION was 21.5%.
`CC(C)N1CCc2c(c(COc3cncnc3)nn2CC2CC2)C1` was tested, and the INHIBITION was 2.4%.
For `COCCCN(Cc1cc(O)nc2ccccc12)C(=O)NC(C)C`, the INHIBITION was 33%.
Work on `CN(C(=O)Nc1cccnc1)C1CCN(c2ccc(Cl)cc2)CC1` yielded an INHIBITION of 60.4%.
With `CCc1ccc(CN(C)C(=O)C2CC(=O)N(c3cccc(O)c3)C2)nc1` (stereo not drawn) the INHIBITION was 32.1%.
Work on `COCCN1CC[C@@H]2OC[C@H](C(=O)NCc3cccs3)C[C@@H]2C1` yielded an INHIBITION of 41.5%.
